Here are results for 58 compounds from PubChem BioAssay AID2629 (Broad Institute, 2010).

Several values for one entry are separate records, joined by “and”; a condition that tells them apart may be missing. Equal entries are not always repeated. Among all 320,000 compounds or so, about 1,900 (0.59%) were called active. No stated cut-off is given here; in the data, active means inhibition mostly above about 10% (no sharp cut-off); inactive means mostly below about 6.7%. What follows is part of a selection rich in actives, with near analogues and random picks from the rest. Some compounds were tested as several samples or in several runs, with calls that do not always agree.

The target in this test is Protein LANA1 (Human herpesvirus 8 type P (isolate GK18)) (UniProt Q9QR71). In words: blockers of LANA interaction with H2A/H2B – biochemical, FP readout, HTS, primary screen (AID 2629). As to conditions: cell-free LANA-H2A/H2B peptide, fluorescence polarization, stronger effect = higher value, concentration not given here. (Polarisation of emitted light reports the rotation of a fluorescent probe.)
Protein LANA1 (Human herpesvirus 8 type P (isolate GK18)), sequence (Q9QR71 whole entry, looked up): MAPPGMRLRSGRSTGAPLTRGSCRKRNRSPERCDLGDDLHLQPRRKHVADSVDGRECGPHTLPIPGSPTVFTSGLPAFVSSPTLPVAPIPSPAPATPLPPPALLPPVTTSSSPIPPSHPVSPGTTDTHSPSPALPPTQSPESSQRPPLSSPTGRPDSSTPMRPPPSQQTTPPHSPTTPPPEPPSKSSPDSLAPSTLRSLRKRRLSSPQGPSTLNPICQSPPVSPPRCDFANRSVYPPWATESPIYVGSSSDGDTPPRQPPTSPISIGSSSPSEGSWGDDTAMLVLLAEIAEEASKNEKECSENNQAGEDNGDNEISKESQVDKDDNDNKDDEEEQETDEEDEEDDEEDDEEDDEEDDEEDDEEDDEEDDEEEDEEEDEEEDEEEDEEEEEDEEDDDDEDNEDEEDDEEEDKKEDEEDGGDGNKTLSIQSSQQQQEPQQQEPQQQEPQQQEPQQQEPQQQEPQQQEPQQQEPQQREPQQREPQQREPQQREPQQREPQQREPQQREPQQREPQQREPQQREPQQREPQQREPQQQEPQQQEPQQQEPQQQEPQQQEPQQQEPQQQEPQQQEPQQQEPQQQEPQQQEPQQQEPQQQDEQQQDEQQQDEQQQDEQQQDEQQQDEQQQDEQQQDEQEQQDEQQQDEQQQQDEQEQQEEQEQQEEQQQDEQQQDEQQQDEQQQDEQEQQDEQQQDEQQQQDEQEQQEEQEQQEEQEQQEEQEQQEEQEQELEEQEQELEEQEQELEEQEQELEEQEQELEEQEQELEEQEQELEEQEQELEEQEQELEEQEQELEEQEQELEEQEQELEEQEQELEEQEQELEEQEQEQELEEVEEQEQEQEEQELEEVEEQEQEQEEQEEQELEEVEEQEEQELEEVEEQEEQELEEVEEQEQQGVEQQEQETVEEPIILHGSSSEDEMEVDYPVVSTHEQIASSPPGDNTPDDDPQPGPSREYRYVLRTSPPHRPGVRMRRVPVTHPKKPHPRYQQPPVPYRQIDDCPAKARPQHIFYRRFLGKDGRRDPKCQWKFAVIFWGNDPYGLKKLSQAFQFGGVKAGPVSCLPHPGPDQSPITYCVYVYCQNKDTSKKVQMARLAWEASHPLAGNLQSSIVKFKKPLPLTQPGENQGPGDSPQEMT
With `CCSC1=NCCN1C(=O)c1ccc(S(=O)(=O)N(CC)CC)cc1`, the inhibition is 10.9% (inactive).

As for `Cn1c(=O)c2c(nc(NCCNC(=O)c3ccco3)n2Cc2ccccc2F)n(C)c1=O`, the inhibition was 0.914% (inactive).

On to `Cc1nnc(SCc2ccc(C(=O)c3ccc(Cl)cc3)o2)n1-c1ccccc1`, for which the inhibition was -1.68% (inactive).

Regarding `CCN1C(=O)[C@H]2[C@@H](c3ccc(C)cc3)N3C(=O)N(c4cccc(Br)c4)C(=O)[C@@]3(CC)[C@H]2C1=O`, the inhibition is -2.34% (inactive).

On to `O=C(Cn1nnc2ccccc2c1=O)Nc1cc(C(F)(F)F)ccc1N1CCOCC1`, for which the inhibition is 15.8% (active).

As for `C[C@H](NC(=O)c1ccccc1Cl)C(=O)OCC(=O)N1CCN(c2ccccc2)CC1`, the inhibition was 41% (active).

As to `CCNC(=O)c1cccc(NC(=O)C2CC(=O)N(CCc3ccccc3)C2)c1` (stereo not drawn), the inhibition is 75.8% (active).

For the compound `COc1ccc(Cl)cc1N(CC(=O)N/N=C/c1ccc(OCC(N)=O)cc1)S(C)(=O)=O`, the inhibition was 0.205% (inactive).

On to `O=C(/C=C/c1ccc(F)cc1)NC(=S)NNC(=O)c1cccnc1`, for which the inhibition is 1% (inactive).

Regarding `COc1ccccc1NC(=O)C1CCCN1S(=O)(=O)c1ccc(Cl)cc1` (stereo not drawn), the inhibition was -0.219% (inactive).

As for `O=C(c1ccc2c(c1)OCO2)N1CCOCC1`, the inhibition is -0.497% (inactive).

For the compound `Cc1occc1-c1nnc(SCC(=O)NC2CCCCC2)o1`, the inhibition is 14.3% (active).

Consider `COc1ccccc1NC(=O)COC(=O)CNC(=O)C1CCCCC1`, for which the inhibition is 2.31% (inactive).

As to `COc1ccc(S(=O)(=O)N(C)C[C@@H]2Oc3ccc(NC(=O)Nc4c(C)noc4C)cc3C(=O)N([C@H](C)CO)C[C@@H]2C)cc1`, the inhibition was 4.41% (inactive).

In the case of `Cc1ccc(S(=O)(=O)N2CCN(C(=O)c3ccccc3-c3nc4ccccc4s3)CC2)c(C)c1`, the inhibition is 5.83% (inactive).

In the case of `CC(=O)n1cc([C@@H]2C=C(C(=O)N3CCN(Cc4ccc5c(c4)OCO5)CC3)O[C@H](OCc3ccc(CO)cc3)C2)c2ccccc21`, the inhibition was 1.33% (inactive).

Turning to `O=C(NCC1CCCO1)C1CCN(C2CCN(C(=O)C3CCCCC3)CC2)CC1` (stereo not drawn), the inhibition is 0.649% (inactive).

As for `COc1cc(N2C(=O)c3ccccc3C2=O)c(Cl)cc1C(=O)OCC(=O)N1CCOCC1`, the inhibition was 2.7% (inactive).

`CCOC(=O)C1(O)CC(C)=NN1C(=O)c1cccc(Br)c1` (stereo not drawn): the inhibition is 1.92% (inactive).

As for `Nc1ccn(CC(=O)N2CCN(c3ccccn3)CC2)c(=O)n1`, the inhibition is 0.94% (inactive).

As for `O=C(N1CCCC1)C12CC3CC(C1)CC(C(=O)N1CCCC1)(C3)C2`, the inhibition is 15.6% (active).

On to `O=C(CN1CCN(c2ccccc2O)CC1)NC(=O)NCc1ccccc1`, for which the inhibition is 2.65% (inactive).

For the compound `Cc1nnc(-c2ccc(Oc3ccc(C)c(C)c3)c([N+](=O)[O-])c2)o1`, the inhibition was 0.884% (inactive).

`COc1ccc(N2CCN(Cc3ccc(Br)s3)CC2)cc1`: the inhibition is 0.937% (inactive).

As for `Cc1c(C(C)CCCO)oc(=O)c2c1Oc1c(C)c(C(C)C[C@@H](C)O)oc(=O)c1C2` (stereo partly drawn), the inhibition was -3.56% (inactive).

Consider `CCC(=O)Nc1nnc(S(=O)(=O)N2CCCc3ccccc32)s1`, for which the inhibition was 3.1% (inactive).

On to `CCOc1ncccc1C(=O)OCC(=O)NC1CC1`, for which the inhibition was -3.51% (inactive).

On to `COc1ccc(NC(=O)C2CCCN(S(=O)(=O)c3cccc4cccnc34)C2)cc1OC` (stereo not drawn), for which the inhibition is 2.61% (inactive).

Turning to `O=C(CCc1ccccc1)NNC(=O)COc1ccc(Cl)cc1`, the inhibition was 77.8% (active).

As to `COc1ccc(OC)c(NC(=O)N[C@H](Cc2ccccc2)C(=O)NN)c1`, the inhibition was 1.67% (inactive).

In the case of `CCc1ccccc1NC(=O)CN(C)C(=O)c1cc(C2CC2)nn1-c1ccccc1`, the inhibition was -3.11% (inactive).

Take `CSCCC(NS(=O)(=O)c1ccc(C)cc1)C(=O)N1CCCC1` (stereo not drawn): the inhibition is 10.1% (active).

As to `CC1(C)CC(=O)C(C2c3ccccc3S(=O)(=O)c3ccccc32)C(=O)C1`, the inhibition is -4.3% (inactive).

As to `C=CCC[C@@H](Cc1ccc(F)cc1)C(=O)OC[C@@H](C)NC(=O)[C@H](CC=C)CC(=O)N(CCO)Cc1ccccc1`, the inhibition is -1.37% (inactive).

Consider `Cc1cccc(NS(=O)(=O)c2ccc(C)c(C(N)=O)c2)c1`, for which the inhibition is 2.17% (inactive).

Take `CC(C)(C)C1CCC(OC(=O)CCC(=O)Nc2ccccc2)CC1` (stereo not drawn): the inhibition is -3.13% (inactive).

Regarding `CN(CCOc1ccc(CC2SC(=O)NC2=O)cc1)c1ccccn1` (stereo not drawn), the inhibition was 11.3% (active) and 1.08% (inactive).

`CC(=O)Nc1ccc(Nc2cc(C)nc(Nc3ccc(NC(C)=O)cc3)n2)cc1`: the inhibition was -0.44% (inactive).

As to `Cc1ccc(N/C(N)=N/c2nc(C(F)(F)F)cc(C(F)(F)F)n2)cc1`, the inhibition is 1.07% (inactive).

Consider `C=CCc1cccc2cc(C(=O)OCC)c(=O)oc12`, for which the inhibition is -5.34% (inactive).

`CCOC(=O)c1[nH]c2ccc(OC)cc2c1NC(=O)N1CCOCC1`: the inhibition was -1.57% (inactive).

For `Cc1nc(SC(C)C)[nH]c(=O)c1Cc1ccccc1`, the inhibition was 1.02% (inactive).

For the compound `Cc1cccc(NS(=O)(=O)c2ccc(C)c(C(=O)NCC(c3ccccc3)N(C)C)c2)c1` (stereo not drawn), the inhibition was 70.5% (active).

Regarding `COc1ccc(/C(C)=N/N2CCOCC2)c(O)c1`, the inhibition is 25.4% (active).

For `CCOC(=O)N1CCN(C(=O)Cn2cnc3ccccc3c2=O)CC1`, the inhibition was 3% (inactive).

As to `COc1ccc(-c2onc3ccc(C(C)=O)cc23)cc1`, the inhibition was 26.3% (active).

In the case of `CC(=O)Nc1cccc(NC(=O)c2c(-c3ccccc3)noc2C)c1`, the inhibition is 18.3% (active).

On to `CSc1ccc(Cl)c(C(=O)OCC(=O)N2CCNC2=O)c1`, for which the inhibition is 2.35% (inactive).

Regarding `O=C(CCCOc1ccccc1)NNC(=O)c1ccc(Cl)cc1`, the inhibition was 3.13% (inactive).

For the compound `O=C(NC(CC(=O)N1CCN(c2ccccc2)CC1)c1ccccc1)c1ccccc1Cl` (stereo not drawn), the inhibition was 4.7% (inactive).

For `COc1cc(CNCc2ccc(OC)c3ccccc23)cc(OC)c1OC`, the inhibition was -2.97% (inactive).

As to `Cc1ccc(NC(=O)COc2coc(CN3CCc4ccccc4C3)cc2=O)cc1Cl`, the inhibition is -6.2% (inactive).

Consider `COc1ccc(NC(=O)Nc2ccc3c(c2)C(=O)N([C@H](C)CO)C[C@H](C)[C@@H](CN(C)C(=O)Nc2ccc4c(c2)OCO4)O3)cc1`, for which the inhibition was 1.05% (inactive).

As to `O=C(NCCN1CCOCC1)c1cc(-c2cccs2)nc2ccccc12`, the inhibition was 14% (inactive).

As for `NC(=O)CN1CCCC1c1ccc2c(c1)OCCO2` (stereo not drawn), the inhibition was 2.74% (inactive).

Take `CCCN(CCC)CC(O)COc1ccccc1C(=O)Nc1ccccc1` (stereo not drawn): the inhibition is -2.37% (inactive).

Turning to `Oc1ccc2ccc3cccc[n+]3c2c1`, the inhibition is 94.4% (active).

Regarding `NC(N)=N/N=C/c1ccc(OCc2ccc(Cl)cc2Cl)cc1`, the inhibition is 0.216% (inactive).

What is called inhibition is the change of the read-out against control, counted positive when it falls.
